Values joined by “and” are separate entries in the source; they are usually repeats but may differ in a detail not shown here. Equal values may be shown once. In all, about 110,000 compounds went through this assay and about 190 (0.17%) were called active. Cut-off read from the data, not from the text of the source: active = inhibition above about 50%; inactive = the rest. The full list was thinned out, with actives kept by preference. Results with a measured potency or affinity are listed apart.

In PubChem BioAssay AID425 (Sanford-Burnham Center for Chemical Genomics, 2006) one finds inhibition data, which are given here for 99 molecules.

The target in the assay is Dual specificity protein phosphatase 6 (Rattus norvegicus) (UniProt Q64346). Put plainly: MKP-3 phosphatase inhibitors, primary screen, biochemical, rat enzyme, in vitro (AID 425).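 Note: plate controls were vehicle for no effect and reference inhibitor for full effect.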 Particulars: recombinant MKP-3 phosphatase activity, fluorescence; at 20 µM; hits give high values.
Dual specificity protein phosphatase 6 (Rattus norvegicus), sequence (Q64346 whole entry, looked up): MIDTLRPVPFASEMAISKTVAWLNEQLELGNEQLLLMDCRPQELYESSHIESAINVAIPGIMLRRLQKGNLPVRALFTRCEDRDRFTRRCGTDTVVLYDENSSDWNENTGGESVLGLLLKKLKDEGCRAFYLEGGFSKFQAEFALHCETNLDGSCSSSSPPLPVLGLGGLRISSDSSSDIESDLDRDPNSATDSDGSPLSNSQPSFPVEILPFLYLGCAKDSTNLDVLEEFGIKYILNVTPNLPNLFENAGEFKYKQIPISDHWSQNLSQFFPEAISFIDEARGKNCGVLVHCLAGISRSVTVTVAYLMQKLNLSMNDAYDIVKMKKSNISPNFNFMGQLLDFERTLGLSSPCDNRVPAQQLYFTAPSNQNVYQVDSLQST
As to `C=CCN1C(=O)NC(=O)/C(=C\c2ccc(OCc3ccc(Cl)cc3)c(OC)c2)C1=O`, the inhibition was 5.1% (inactive).
In the case of `O=C(c1ccc(N2CCN(C(=O)c3ccccc3)CC2)cc1)c1cccc(F)c1` it was 4.8% (inactive); in that of `O=C(O)c1cccc2c1NC(c1cccc(Cl)c1Cl)C1CC=CC21` (centres undefined), 27.8% (inactive); in that of `O=C1NC(=S)N/C1=C/c1ccc(-c2cccc(Br)c2)o1`, 0.8% (inactive).
For `O=C1NC(=O)/C(=C\c2ccccc2Cl)S1`, the inhibition is -2.9% (inactive).
In the case of `COc1cc(C(=O)NC(NC(=S)Nc2ccc(C(C)=O)cc2)C(Cl)(Cl)Cl)cc(OC)c1OC` (centres undefined) it was 3.5% (inactive); in that of `O=c1oc2c(O)c(O)ccc2c2c1CCC2`, 7.2% (inactive); in that of `CCn1cc(C(C)NC(=O)COc2ccc(Cl)cc2C)c(C)n1` (centres undefined), -4% (inactive).
With `CCOC(=O)c1c(C)[nH]c(/C=C(/C#N)C(N)=NCc2ccccc2)c1O`, the inhibition is 1.3% (inactive).
Turning to `CCCCSc1nc(C)c(CC(=O)OC)c(=O)[nH]1`, the inhibition was -20.2% (inactive).
As for `O=C(Cn1nc(Cc2cccnc2)c2ccccc2c1=O)Nc1ccc2c(c1)OCO2`, the figure is -0.1% (inactive).
In the case of `Cc1ccc(/C=N/n2cnnc2)cc1[N+](=O)[O-]` it was -0.6% (inactive).
Turning to `CCOC(=O)c1sc2ncn(C(C)C(=O)OCC)c(=O)c2c1C` (centres undefined), the inhibition is 0.5% (inactive).
In the case of `O=c1c2c3c(sc2n2c(=S)[nH]nc2n1-c1ccccc1)CCCCC3` it was 1.2% (inactive).
On to `Oc1ccc(C=Nc2ccc(O)cc2)cc1`, for which the inhibition is 51% (active).
As for `O=C(CN1CCN(Cc2ccccc2Cl)C1=O)NC1CCCCCCC1`, the figure is -3.3% (inactive); as for `O=C(c1ccccc1)c1cc(Cl)ccc1N=Cc1ccc([N+](=O)[O-])s1`, 0.8% (inactive); as for `Cc1cc([N+](=O)[O-])cc2c1NC(=O)C2=O`, 79.8% (active).
In the case of `CCOC(=O)C(C(=O)OCC)c1cc(Br)c2noc3c2c1C(=O)c1ccccc1-3` it was 23.6% (inactive); in that of `COc1ccc(S(=O)(=O)N=C2C=CC(=NS(=O)(=O)c3ccc(OC)cc3)C=C2)cc1`, 1.8% (inactive); in that of `COc1ccc(N=Cc2ccc(O)c(OC)c2)cc1`, -0.9% (inactive).
As for `COn1c(C)c(C(C)=O)c2c3nonc3ccc21`, the figure is -7.8% (inactive); as for `O=S(=O)(NCc1ccc(F)cc1)c1ccc2ccccc2c1`, 0% (inactive).
Turning to `CCOC(=O)c1ccc(N2C(=O)C(O)=C(C(C)=O)C2c2ccccn2)cc1` (centres undefined), the inhibition is -5.9% (inactive).
In the case of `CCc1ccc(OCC(=O)NCCN(C)C)c(Br)c1`, the inhibition is -12% (inactive).
For the molecule `Cc1cc(N2C(=O)NC(=O)/C(=C\c3ccc(N(C)C)o3)C2=O)ccc1Br`, the inhibition is 2.1% (inactive).
As for `CCc1nn(CC(=O)NCCCN(CC)Cc2ccccc2)c(=O)c2cc3sccc3n12`, the figure is 2% (inactive).
As for `Cc1ccc(-c2[nH]n3c(=O)cc(-c4ccc([N+](=O)[O-])cc4)nc3c2C)cc1`, the figure is -3.9% (inactive).
As for `CCOC(=O)Cn1nc(-c2ccccc2)nc1-c1ccccc1`, the figure is -8% (inactive); as for `Cc1ccc(S(=O)(=O)/N=C2\C=C(Sc3ncn[nH]3)C(=O)c3ccccc32)cc1`, 98.1% (active).
In the case of `Cc1cc2nc(-c3ccc(SCC(=O)N4CCOCC4)nc3)[nH]c2cc1C`, the inhibition is 3.3% (inactive).
In the case of `O=c1[nH]c(=O)n(-c2ccccc2Cl)c(O)c1C=C1C=CC=N1` it was 3.3% (inactive); in that of `CCOc1ccccc1NC(=O)c1c(NC(=O)c2cccc(F)c2)sc2c1CCC(C)C2` (centres undefined), 3.6% (inactive); in that of `O=C(NCCNc1ccc([N+](=O)[O-])cc1Cl)c1ccccc1Cl`, 1.6% (inactive).
As for `Cc1cc(I)c2c(c1)C1C=CCC1C(C(=O)O)N2` (centres undefined), the figure is 103% (active); as for `O=C(O)c1cccc(NC2=C(Cl)C(=O)N(c3ccc(Cl)cc3)C2=O)c1`, 7.4% (inactive).
In the case of `Nc1ccc(S(=O)(=O)O)c2cccc(S(=O)(=O)O)c12` it was -2.3% (inactive).
Turning to `O=C1NC(=S)N/C1=C/c1ccc2c(c1)OCO2`, the inhibition is 5.3% (inactive).
As to `CCN(CC)S(=O)(=O)c1cccc(C(=O)Oc2cccnc2)c1`, the inhibition is -10.3% (inactive).
As to `O=C1C(N2CCOCC2)=C/C(=N\S(=O)(=O)c2ccc(Cl)cc2)c2ccccc21`, the inhibition was 5.9% (inactive).
On to `O=c1c[n+]([O-])c2ccccc2n1OCc1ccccc1`, for which the inhibition is 0% (inactive).
As for `N#Cc1ccc(N=Cc2cccc(O)c2O)cc1`, the figure is -1.9% (inactive).
As to `COc1ccccc1/C=C1/C(=O)NC(=O)N(c2ccccc2OC)C1=O`, the inhibition is -1.2% (inactive).
`COc1ccccc1N1C(=O)C(=Cc2cccn2C)C(=O)NC1=S`: the inhibition is 93.6% (active).
Regarding `O=C(CN1CCCCCC1)Nc1cccc2c1OCO2`, the inhibition was 0.2% (inactive) and -9.3% (inactive).
For `N/C(=N/O)c1nc(N2CCCCC2)nc(N2CCCCC2)n1`, the inhibition is -8.2% (inactive).
In the case of `Cc1nonc1NC(=O)Nc1cccnc1` it was -4.7% (inactive).
As for `O=C1c2ccccc2-c2onc3ccc(N4CCCCC4)c1c23`, the figure is 10.8% (inactive); as for `Cc1ccc(N(C)S(=O)(=O)c2ccc(Cl)cc2)cc1`, -0.1% (inactive).
As for `CCOC(=O)C1(C)NC(c2cc(OC)c(OC)c(OC)c2)C2C(=O)N(CC)C(=O)C21` (centres undefined), the figure is 4.9% (inactive); as for `C=C(C)Cn1c(SCC(=O)NN)nnc1-c1ccc(Br)cc1`, 2.7% (inactive).
As for `Cc1ccc(S(=O)(=O)N(C)CCCC(=O)N2CCN(C=O)CC2)cc1`, the inhibition was -5.2% (inactive).
As for `O=C1c2ccccc2-c2onc3ccc(Oc4ccc(Cl)cc4)c1c23`, the figure is 92.2% (active).
For `O=C(O)c1cc(O)ccc1NC(=O)C(c1ccccc1)c1ccccc1`, the inhibition is 4.4% (inactive).
Take `CCOc1ccccc1C=Nc1cc(Cl)cc(Cl)c1`: the inhibition was -0.8% (inactive).
For the molecule `COc1ccc(C2C(C(=O)OC(C)C)=C(C)N=c3s/c(=C/c4c[nH]c5ccccc45)c(=O)n32)cc1` (centres undefined), the inhibition was 3.4% (inactive).
Turning to `COc1cccc(-c2cc(C(=O)Nc3c(C)nn(Cc4ccccc4)c3C)no2)c1`, the inhibition was 0.1% (inactive).
In the case of `O=C(Nc1ccccc1Cl)c1cccc(NC(=O)C(F)(F)F)c1` it was 98.8% (active).
In the case of `Cc1ccccc1N(CC(=O)N1CCc2ccccc2C1)S(C)(=O)=O` it was 2.4% (inactive); in that of `CN(C)c1ccc(/C=C2/SC(N=Nc3c(O)[nH]c4ccccc34)=NC2=O)cc1`, 28.7% (inactive); in that of `Oc1oc(-c2ccccc2)nc1C=Nc1ccc(Cl)c2cccnc12`, 3.9% (inactive).
As for `O=C(Nc1ccc(-c2nc3ccccc3[nH]2)cc1)c1cc2ccccc2o1`, the figure is 53.5% (active).
As to `CC1(C)CC(=O)c2nc(NC(=O)CSC(=O)c3ccccc3)sc2C1`, the inhibition was 0.6% (inactive).
`O=C(O)c1ccc(-n2cccc2)cc1O`: the inhibition is 4.3% (inactive).
In the case of `CC(C)N(Cc1nc(-c2ccccc2)no1)C(=O)Cc1ccccc1`, the inhibition was -1.5% (inactive).
In the case of `O=C1/C(=C/c2ccccc2[N+](=O)[O-])SC(=S)N1Cc1ccco1` it was 84.3% (active); in that of `CCn1c(SCC(=O)N/N=C/C=C/c2ccccc2)nc2ccccc21`, 1.5% (inactive); in that of `COc1cc(/C=C2/SC(=S)NC2=O)c([N+](=O)[O-])cc1OC`, 50.1% (active).
Turning to `Cc1cc(C)n(C(=O)Nc2ccccc2)n1`, the inhibition was 4.3% (inactive).
Turning to `Oc1[nH]c2ccccc2c1N=Nc1nc(-c2ccccc2)c2cc(Br)ccc2n1`, the inhibition is 12% (inactive).
As for `CCN(CC)C(=O)CSc1nc2cccnc2n1-c1ccccc1OC`, the figure is -6.6% (inactive); as for `CCOC(=O)CSc1nnc(Cn2nnc(-c3ccccc3)n2)n1C`, 0.9% (inactive).
Take `O=[N+]([O-])c1cccc2c1NC(c1ccccc1F)C1CC=CC21` (centres undefined): the inhibition was 2.2% (inactive).
Regarding `O=C(Nc1ccc(Br)cc1)N1CCCCCCC1`, the inhibition is -0.5% (inactive).
As for `Cc1cc2nc(-c3cccc(NC(=O)c4ccc(Br)o4)c3)oc2cc1C`, the figure is 3.2% (inactive); as for `O=C1CCCC2=C1C(c1ccc(Cl)cc1)Nc1ccccc1N2` (centres undefined), 0.4% (inactive).
Turning to `Cc1c(CN(C)C)c2c(n1C)C(=O)c1ccc(Br)cc1-2`, the inhibition was 1.2% (inactive).
As for `Cc1ccc(S(=O)(=O)Cc2ccc(C(=O)N3CCN(c4ccc(F)cc4)CC3)o2)cc1`, the inhibition is -8.1% (inactive).
In the case of `Cc1ccc(-c2ccccc2)n1-c1ccc(O)c(C(=O)O)c1` it was 42.1% (inactive); in that of `O=C1N=c2ccccc2=C1c1s/c(=N/N=C2/C(=O)Nc3ccccc32)n(-c2ccc(O)cc2)c1O`, 69.8% (active).
On to `Cc1c(N2C(=O)c3cccc([N+](=O)[O-])c3C2=O)c(=O)n(-c2ccccc2)n1C`, for which the inhibition was 1.8% (inactive).
Take `CCOc1ccc(N2C(=O)/C(=C/c3ccc(N(CC)CC)o3)C(=O)NC2=S)cc1`: the inhibition is -0.2% (inactive).
As for `O=C1C(Nc2ccc(Cl)cc2)=C(N2CCCCC2)C(=O)c2ccccc21`, the figure is 55.2% (active).
In the case of `COc1ccc(C2SC(C)C(=O)N2c2ccc(C)cc2)cc1` (centres undefined) it was -0.4% (inactive); in that of `CCOC(=O)C1C(=O)CC(C)(O)C(C(=O)OCC)C1c1ccc(OCC)cc1` (centres undefined), 0.2% (inactive) and -2.5% (inactive).
In the case of `COc1ccc(C2C(C(C)=O)=C(O)C(=O)N2c2nc3ccccc3s2)c(OC)c1` (centres undefined) it was -1.5% (inactive); in that of `O=[N+]([O-])c1cccc(S(=O)(=O)/N=C(/Nc2ccccc2)c2ccccc2)c1`, 0.1% (inactive).
For `COc1ccc(Cl)cc1C(=O)Nc1nc2ccc(S(C)(=O)=O)cc2s1`, the inhibition was 3.8% (inactive).
As for `Cc1ccc(S(=O)(=O)Nc2cc(Sc3nc4ccccc4[nH]3)c(O)c3ccccc23)cc1`, the figure is 8.1% (inactive).
In the case of `O=C(Nc1cccc(-c2nc3ccccc3[nH]2)c1)c1ccco1` it was 3.5% (inactive); in that of `COc1ccc(CN2C(=O)C(O)(CC(=O)c3c(C)n[nH]c3C)c3ccccc32)cc1OC` (centres undefined), -1.9% (inactive); in that of `CCOc1ccc(CCNc2nc3c(c(=O)n(C)c(=O)n3C)n2CC)cc1OCC`, -1% (inactive).
As for `Cc1nc(=O)c(-c2ccccc2)c(C)n1-c1ccc(C(=O)O)c(O)c1`, the figure is 3.2% (inactive).
For `COc1ccc(C(=O)NCCn2ccc3ccccc32)cc1OC`, the inhibition was -4.9% (inactive).
As for `CCOc1ccc(N2C(=O)/C(=C/c3ccc(I)o3)C(=O)NC2=S)cc1`, the figure is 107% (active).
Consider `Cc1cc(C)c2nc3s/c(=C\c4ccc(-c5ccc(Cl)c(C(=O)O)c5)o4)c(=O)n3c2c1`, for which the inhibition is 19.9% (inactive).
On to `O=C(Nc1cccc2c1CCCC2)c1ccc(Br)cc1`, for which the inhibition was 2.6% (inactive).
For `Cc1cccc(-c2nnc(SCc3nc4ccccc4[nH]3)n2Cc2ccco2)c1`, the inhibition is -6.8% (inactive).
`O=C1NC(=S)N/C1=C\c1ccc(-c2cccc([N+](=O)[O-])c2)o1`: the inhibition is 0.1% (inactive).
